Measurements from PubChem BioAssay (NCI).
The panel holds about 79,000 compounds, 15% with a hit somewhere; the sample as a whole holds those more often. Active and inactive are the calls of the source. Rule as the data show it: active = growth inhibition above about 70%; inactive = the rest.

Legend:
[1] = NCI Yeast Anticancer Drug Screen. Data for the rad52 strain (AID 147);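 also: 0% = growth of vehicle-treated control cultures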; details: S. cerevisiae rad52 mutant growth inhibition, stronger effect = higher value
Outline: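 Measured: yeast growth inhibition. System: strain with a defined DNA damage repair alteration. Reference: vehicle-treated control cultures.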

[2] = NCI Yeast Anticancer Drug Screen. Data for the wt1 strain (AID 149);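 also: 0% = growth of vehicle-treated wt1 cultures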; details: S. cerevisiae wt1 strain (SPY 50644) growth inhibition, stronger effect = higher value
Outline: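 Yeast wt1 strain exposed to compounds; growth inhibition measured relative to vehicle-treated controls.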

[3] = NCI Yeast Anticancer Drug Screen. Data for the rad50EPP+ strain (AID 151);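 also: 0% = growth of vehicle-treated control cultures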; details: S. cerevisiae rad50 mutant strain, stronger effect = higher value
Outline: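 One strain with a rad50 alteration (rad50EPP+) was compound-treated, its growth then compared to that of vehicle controls.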

[4] = NCI Yeast Anticancer Drug Screen. Data for the mgt1 strain (AID 153); details: S. cerevisiae mgt1 mutant growth inhibition, stronger effect = higher value
Outline: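 After exposure of the mgt1 yeast mutant to compound, growth was measured and reported as inhibition compared with vehicle controls.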

[5] = NCI Yeast Anticancer Drug Screen. Data for the rad50 strain (AID 155);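 also: 0% = growth of vehicle-only cultures of the same strain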; details: S. cerevisiae rad50 strain growth inhibition, stronger effect = higher value
Outline: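 Yeast carrying a defined DNA repair defect were exposed to test compounds, and growth was compared with vehicle-treated controls to give percent inhibition.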

[6] = NCI Yeast Anticancer Drug Screen. Data for the rad14 strain (AID 159);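 also: 0% = growth of vehicle-treated control cultures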; details: S. cerevisiae rad14 strain growth inhibition, stronger effect = higher value
Outline: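 Yeast cells carrying a defined DNA-repair defect were exposed to compounds, and growth inhibition was calculated relative to vehicle-treated control cultures.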

[7] = NCI Yeast Anticancer Drug Screen. Data for the sgs1 mgt1 strain (AID 161);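 also: 0% = growth of cultures given vehicle only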; details: S. cerevisiae sgs1 mgt1 strain, stronger effect = higher value
Outline: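 Inhibition of yeast growth, normalised to vehicle-treated controls, is reported for a strain bearing genetic alterations in DNA damage repair.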

[8] = NCI Yeast Anticancer Drug Screen. Data for the CLN2oe strain (AID 163);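 also: 0% = growth of vehicle-only control cultures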; details: S. cerevisiae CLN2oe strain, stronger effect = higher value
Outline: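 Here, growth inhibition in a cell-cycle-altered yeast strain after compound exposure was quantified against vehicle control growth.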

[9] = NCI Yeast Anticancer Drug Screen. Data for the cln2 rad14 strain (AID 165);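 also: 0% = growth equal to vehicle treated cultures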; details: S. cerevisiae cln2 rad14 strain, stronger effect = higher value
Outline: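 Growth of compound-exposed yeast (cln2 rad14 genotype) measured and expressed as inhibition relative to vehicle.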

[10] = NCI Yeast Anticancer Drug Screen. Data for the bub3 strain (AID 167); details: S. cerevisiae bub3 mutant strain, stronger effect = higher value
Outline: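 Compounds were applied to a genetically altered yeast strain carrying a cell-cycle control defect. Growth inhibition was scored against vehicle-treated controls.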

[11] = NCI Yeast Anticancer Drug Screen. Data for the wt2 strain (AID 169);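 also: 0% = growth of vehicle-treated yeast cultures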; details: S. cerevisiae wt2 strain growth inhibition, stronger effect = higher value
Outline: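 Genetically defined yeast strains from a DNA-repair/cell-cycle panel were used. Compound-exposed yeast growth was measured, and the inhibition was calculated relative to vehicle treatment.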

[12] = NCI Yeast Anticancer Drug Screen. Data for the mlh1 strain (AID 171);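 also: 0% = growth of vehicle-treated control cultures of the same strain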; details: S. cerevisiae mlh1 strain growth inhibition, stronger effect = higher value
Outline: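 Here the genetically defined yeast mutant is grown with each compound, and the extent to which its growth falls below that of vehicle-exposed cells is reported.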

[13] = NCI Yeast Anticancer Drug Screen. Data for the sgs1 strain (AID 173);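 also: 0% = growth of vehicle-only control cultures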; details: S. cerevisiae sgs1 mutant, stronger effect = higher value
Outline: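 Relative growth inhibition, referenced to vehicle, was determined in a yeast strain with a defined alteration affecting DNA damage repair or cell cycle control after compound exposure.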

[14] = NCI Yeast Anticancer Drug Screen. Data for the mlh1 rad18 strain (AID 175); details: S. cerevisiae mlh1 rad18 strain growth inhibition, stronger effect = higher value
Outline: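 In this whole-cell yeast screen, a strain with altered DNA damage repair is challenged with compound, and its growth is measured against matched vehicle-treated controls.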

[15] = NCI Yeast Anticancer Drug Screen. Data for the rad18 strain (AID 177); details: S. cerevisiae rad18 mutant growth inhibition, stronger effect = higher value
Outline: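 Screen uses a yeast strain with a defined lesion in DNA damage repair; compound effect is read as loss of growth compared to untreated vehicle cultures.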

[16] = at 5.0 µM (retest, dose inferred, filed as 0.5)
[17] = at 50.0 µM (retest, dose inferred, filed as 5.0)

Measured: growth inhibition

O=[N+]([O-])C(=C(Sc1ccccc1)Sc1ccccc1)C(Cl)=C(Cl)Cl
inactive: [1]; at 1.2 µM 14% | [1]; at 3.7 µM 30% | [1]; at 11.0 µM 45% | [1]; at 33.0 µM 56% | [1]; at 100.0 µM 59% | [2]; at 1.2 µM 3% | [2]; at 3.7 µM 13% | [2]; at 11.0 µM 25% | [2]; at 33.0 µM 36% | [2]; at 100.0 µM 41% | [3]; at 1.2 µM 9% | [3]; at 3.7 µM 20% | [3]; at 11.0 µM 36% | [3]; at 33.0 µM 49% | [3]; at 100.0 µM 48% | [4]; at 1.2 µM 2% | [4]; at 3.7 µM 17% | [4]; at 11.0 µM 44% | [4]; at 33.0 µM 59% | [5]; at 1.2 µM 4% | [5]; at 3.7 µM 8% | [5]; [16] 5% | [5]; at 11.0 µM 23% | [5]; at 33.0 µM 46% | [5]; [17] 53% | [5]; at 50.0 µM 19.6% | [5]; at 100.0 µM 50% | [6]; at 1.2 µM 4% | [6]; at 3.7 µM 7% | [6]; at 11.0 µM 19% | [6]; at 33.0 µM 27% | [6]; at 100.0 µM 28% | [7]; [16] 2% | [7]; [17] 53% | [7]; at 50.0 µM 62.6% | [8]; at 1.2 µM 4% | [8]; at 3.7 µM 16% | [8]; at 11.0 µM 26% | [8]; at 33.0 µM 37% | [8]; at 100.0 µM 32% | [9]; [16] 44% | [9]; [17] 33% | [9]; at 50.0 µM 32.8% | [10]; at 1.2 µM 6% | [10]; at 3.7 µM 18% | [10]; [16] -1% | [10]; at 11.0 µM 33% | [10]; at 33.0 µM 45% | [10]; [17] 59% | [10]; at 50.0 µM 60.2% | [10]; at 100.0 µM 50% | [11]; at 1.2 µM 1% | [11]; at 3.7 µM 15% | [11]; at 11.0 µM 39% | [11]; at 33.0 µM 59% | [12]; at 1.2 µM 8% | [12]; at 3.7 µM 19% | [12]; at 11.0 µM 40% | [12]; at 33.0 µM 60% | [13]; at 1.2 µM 13% | [13]; at 3.7 µM 24% | [13]; at 11.0 µM 58% | [14]; [16] 12% | [14]; at 50.0 µM 59.5% | [15]; at 1.2 µM 15% | [15]; at 3.7 µM 43% | [15]; at 11.0 µM 66%
active: [4]; at 100.0 µM 74% | [11]; at 100.0 µM 73% | [12]; at 100.0 µM 74% | [13]; at 33.0 µM 76% | [13]; at 100.0 µM 78% | [14]; [17] 71% | [15]; at 33.0 µM 76% | [15]; at 100.0 µM 74%
